The test system of test [1] is TRPC4 beta (transient receptor potential cation channel C4), mouse. Nature of the test: activators of mouse TRPC4 channel, confirmation, cell-based, Fluo4 calcium, HEK293 TRPC4beta/mu-opioid, duplicates, 10 µM (AID 2426;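 active = fluorescence ratio normalized to control raised more than 50% in primary screen plus both repeat runs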). The following applies: Fluo4 calcium fluorescence, at 10 µM; stronger effect = higher value.
Test [2] concerns transient receptor potential cation channel C4 beta (TRPC4), mouse. Briefly: activators of mouse TRPC4 channel, confirmation, cell-based, second round, Fluo4, HEK293 TRPC4beta/mu-opioid, 1 µM (AID 2461;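 active = primary screen active and over 50% activation in each of two duplicate runs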). Particulars: Fluo4 calcium fluorescence, at 1 µM; stronger effect = higher value.
The subject of test [3] is TRPC4 (transient receptor potential cation channel C4 beta), mouse. Nature of the test: positive allosteric modulators of mouse TRPC4, confirmation, cell-based, second round, Fluo-4, HEK293 TRPC4beta/mu-opioid, 1 µM (AID 2554;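 active = primary screen hit whose fluorescence ratio, in both repeats, exceeds the weak agonist control mean by 3 SD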). Particulars: DAMGO EC20, Fluo-4 calcium flux, at 1 µM; stronger effect = higher value.
The subject of test [4] is TRPC4 beta (transient receptor potential cation channel C4), mouse. Briefly: positive allosteric modulators of mouse TRPC4, confirmation, cell-based, Fluo-4, HEK293 TRPC4beta/mu-opioid (AID 2555;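 active = primary screen hit whose calcium fluorescence ratio, in both repeats, exceeds the weak agonist control mean by 3 SD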). The following applies: DAMGO EC20, Fluo-4 calcium flux, at 10 µM; stronger effect = higher value.
Test [5] deals with Short transient receptor potential channel 4 (Mus musculus) (UniProt Q9QUQ5). Briefly: inhibitors of mouse TRPC4 channel, confirmation, cell-based, Fluo4, HEK293 TRPC4beta/mu-opioid (AID 2636;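 active = calcium signal cut by more than 3 SD below the full-agonist control yet still positive, in both repeats and the earlier primary screen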). The following applies: DAMGO, Fluo4 calcium flux, at 10 µM; stronger effect = higher value.
Test [6] shares this target. Nature of the test: inhibitors of mouse TRPC4 channel, confirmation, cell-based, second round, Fluo4, HEK293 TRPC4beta/mu-opioid, 1 µM (AID 2637;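 active = calcium signal ratio cut to more than 3 SD under the fully stimulated control mean yet still positive, in both repeats and the primary screen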;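 for inhibition: percent of integrated ratio relative to wells lacking test compound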). Particulars: Fluo4 calcium flux, DAMGO, at 1 µM; stronger effect = higher value.
Test [7] has the same target. Briefly: mouse TRPC4 channel activators, dose response, cell-based, HEK293 TRPC4/mu-opioid, Fluo-4 calcium (AID 434937;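 active = primary screen activator hit with a dose response curve and TRPC4 channel activation at any tested dose; inactive = no activation, no dose response, or not a primary hit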).
Test [8] has the same target. Briefly: TRPC4 positive allosteric modulators, dose response, cell-based, HEK293 TRPC4/mu-opioid, Fluo-4 calcium, EC20 DAMGO (AID 434941).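 Note: calcium entry triggered by an EC20 dose of DAMGO at the co-expressed mu-opioid receptor.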
Test [9] deals with Short transient receptor potential channel 6 (Mus musculus) (UniProt Q61143). Nature of the test: inhibition of mouse TRPC6 channel, confirmation, selectivity assay for TRPC4 inhibitor project, cell-based, HEK293, membrane potential dye, duplicate (AID 434948;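 active = active in primary screen and both duplicates, each dropping signal beyond three positive-control SD with fluorescence still positive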). Particulars: HEK293 TRPC6, membrane potential dye fluorescence, at 10 µM, stimulated with maximal-effect acetylcholine; stronger effect = higher value.

Test [10] shares this target. Briefly: activation of mouse TRPC6 channel, confirmation, selectivity assay for TRPC4 activator project, cell-based, HEK293, membrane potential dye, duplicate (AID 434950;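 active = membrane potential signal rise above negative control mean plus 3 SD in both duplicates, also active in the earlier TRPC4 screen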). Particulars: HEK293 TRPC6, membrane potential fluorescence, at 10 µM; stronger effect = higher value.
Test [11] shares this target. Nature of the test: TRPC6 potentiation by TRPC4 potentiator hits, confirmation, selectivity assay for TRPC4 potentiator project, HEK293 cells, membrane potential dye, duplicate (AID 434952;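 active = compound raising the membrane signal above positive-control mean plus 3 SD in both repeats, and a primary screen hit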). The following applies: HEK293 TRPC6, membrane potential dye fluorescence, at 10 µM, maximal acetylcholine added after compound; stronger effect = higher value.
Test [12] addresses Short transient receptor potential channel 4 (Mus musculus) (UniProt Q9QUQ5). Nature of the test: calcium flux activators in TRPC4/5HT1a cells, counter-screen for TRPC4 activator project, cell-based, second counter screen, HEK293 TRPC4/5HT1a, Fluo-4 (AID 434977;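 active = calcium signal rise above buffer-control mean plus 5 SD in both duplicates, and also a hit in the primary screen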). Particulars: Fluo-4 calcium flux, at 10 µM; stronger effect = higher value.
Test [13] in a line: calcium flux inhibitors in TRPC4/5HT1a cells, confirmation, counter-screen for TRPC4 inhibitor project, cell-based, second counter screen, HEK293 TRPC4/5HT1a, Fluo-4 (AID 434978;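 active = primary screen active whose calcium signal fell more than 3 SD beyond the full-serotonin control mean in both duplicate plates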;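 for outcome: serotonin given first at submaximal then at maximal dose after compound preincubation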). Particulars: Fluo-4 calcium flux, at 10 µM, serotonin added to trigger calcium flux; stronger effect = higher value.
For test [14], the system named is TRPC4 (mouse), co-expressed with 5HT1a in HEK293. Briefly: calcium flux potentiators in TRPC4/5HT1a cells, confirmation, counter-screen for TRPC4 potentiator project, cell-based, second counter screen, HEK293 TRPC4/5HT1a, Fluo-4 (AID 434979;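 active = signal rise over 3 SD above mean of control wells given weak agonist, in both repeats and first screen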). The following applies: Fluo-4 calcium flux, at 10 µM, serotonin added at its EC20 dose; stronger effect = higher value.
Test [15] in a line: calcium flux activation in mu-opioid HEK293 cells, confirmation, counter-screen for TRPC4 activator project, cell-based, HEK293 mu-opioid receptor line (AID 449723;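 active = hit in primary screen, with calcium signal over 5 SD above buffer well mean in both duplicates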;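 note: counter screen cells carry the mu-opioid receptor alone and lack TRPC4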). Particulars: Fluo-4 calcium fluorescence, at 10 µM; stronger effect = higher value.
Test [16] can be described thus: calcium flux enhancement in mu-opioid HEK293 cells, confirmation, counter-screen for TRPC4 allosteric potentiator project, cell-based, HEK293 mu-opioid receptor line (AID 449724;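 active = calcium signal rise more than 3 SD above the low-dose agonist control mean, in both duplicate plates and the primary screen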;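 note: HEK293 cells carrying mu-opioid receptor only with no TRPC4 channel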). The following applies: Fluo-4 calcium flux, at 10 µM, compound added before EC20 DAMGO stimulus; stronger effect = higher value.

SMILES strings stand for the structures. For part of these data: Potency and affinity values are given separately. Calls of active or inactive are those of the source.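 Rule for the calls, unless noted: active = earlier screen potentiator hit that boosts the TRPC4 ion channel at some dose, with a dose response; inactive = no potentiation, no dose response, or not a prior hit.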

Short transient receptor potential channel 6 (Mus musculus), sequence (Q61143 whole entry, looked up): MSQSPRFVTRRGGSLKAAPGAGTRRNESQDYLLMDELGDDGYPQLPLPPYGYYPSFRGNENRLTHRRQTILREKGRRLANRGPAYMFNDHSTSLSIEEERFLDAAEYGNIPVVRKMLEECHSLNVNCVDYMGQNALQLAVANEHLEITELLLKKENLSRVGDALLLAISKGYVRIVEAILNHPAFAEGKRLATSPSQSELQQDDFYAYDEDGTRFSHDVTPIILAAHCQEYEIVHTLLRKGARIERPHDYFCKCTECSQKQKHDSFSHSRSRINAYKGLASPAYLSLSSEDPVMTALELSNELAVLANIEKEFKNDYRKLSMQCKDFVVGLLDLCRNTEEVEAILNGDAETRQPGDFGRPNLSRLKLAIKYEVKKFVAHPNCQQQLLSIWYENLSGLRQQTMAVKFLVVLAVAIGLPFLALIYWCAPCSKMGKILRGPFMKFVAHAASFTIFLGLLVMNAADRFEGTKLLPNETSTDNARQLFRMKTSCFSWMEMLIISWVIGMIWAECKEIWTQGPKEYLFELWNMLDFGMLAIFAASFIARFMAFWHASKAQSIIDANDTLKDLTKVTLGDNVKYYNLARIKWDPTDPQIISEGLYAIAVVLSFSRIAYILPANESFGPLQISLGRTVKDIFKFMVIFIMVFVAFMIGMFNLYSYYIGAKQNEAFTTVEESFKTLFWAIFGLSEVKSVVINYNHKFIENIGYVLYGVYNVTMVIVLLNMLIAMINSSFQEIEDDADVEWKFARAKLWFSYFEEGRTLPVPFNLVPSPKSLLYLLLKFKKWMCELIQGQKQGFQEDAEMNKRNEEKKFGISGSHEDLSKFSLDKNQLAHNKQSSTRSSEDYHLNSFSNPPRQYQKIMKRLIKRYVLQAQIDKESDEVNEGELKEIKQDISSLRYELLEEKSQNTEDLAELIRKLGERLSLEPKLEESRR
Short transient receptor potential channel 4 (Mus musculus), sequence (Q9QUQ5 whole entry, looked up): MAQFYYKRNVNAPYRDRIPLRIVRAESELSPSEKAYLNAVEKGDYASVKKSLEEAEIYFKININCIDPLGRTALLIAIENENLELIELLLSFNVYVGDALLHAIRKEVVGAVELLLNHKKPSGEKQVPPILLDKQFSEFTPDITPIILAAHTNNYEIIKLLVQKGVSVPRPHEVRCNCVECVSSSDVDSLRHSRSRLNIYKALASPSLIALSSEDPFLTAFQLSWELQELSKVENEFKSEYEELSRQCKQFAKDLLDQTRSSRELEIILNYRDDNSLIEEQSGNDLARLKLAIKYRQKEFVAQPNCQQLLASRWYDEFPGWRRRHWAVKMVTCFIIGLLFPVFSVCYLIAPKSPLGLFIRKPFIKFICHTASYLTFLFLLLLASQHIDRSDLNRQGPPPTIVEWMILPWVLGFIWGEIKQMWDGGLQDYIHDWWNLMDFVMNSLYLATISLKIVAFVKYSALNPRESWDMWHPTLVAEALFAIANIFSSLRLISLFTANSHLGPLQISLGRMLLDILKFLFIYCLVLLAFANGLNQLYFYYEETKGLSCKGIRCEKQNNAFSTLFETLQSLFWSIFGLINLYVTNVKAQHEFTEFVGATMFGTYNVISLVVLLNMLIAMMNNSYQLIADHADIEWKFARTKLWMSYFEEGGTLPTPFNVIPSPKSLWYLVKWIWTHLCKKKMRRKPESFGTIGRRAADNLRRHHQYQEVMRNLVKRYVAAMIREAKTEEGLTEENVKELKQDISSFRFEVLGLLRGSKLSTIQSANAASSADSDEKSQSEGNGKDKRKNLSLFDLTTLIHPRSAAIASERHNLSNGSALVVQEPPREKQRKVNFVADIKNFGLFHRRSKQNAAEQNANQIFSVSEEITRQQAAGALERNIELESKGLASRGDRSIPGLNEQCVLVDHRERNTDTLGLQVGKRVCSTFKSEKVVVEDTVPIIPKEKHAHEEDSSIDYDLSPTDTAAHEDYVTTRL

For `Cc1cccc(NC(=O)CSc2nnc(-c3cc(C)n(-c4ccccc4)c3C)o2)c1C`, the result in test [1], in test [2], in test [3], in [4], in test [6] and in [7] was inactive. Besides, the outcome in [8], in test [9], in test [10], in [11], in test [12] and in test [14] was inactive. Also, the result in test [15] and in test [16] was inactive. Further, the inhibition is 78% (active) in [5] and 16.2% (active) in [13].

For `COc1ccc2c(c1)sc(N)[n+]2Cc1cc(C)cc2cccnc12`, the result in [1], in test [2], in test [3], in test [4], in [6] and in test [7] was inactive. In addition, the result in test [8], in test [10], in test [11], in test [12], in test [14] and in [15] was inactive. Also, in test [16], the outcome was inactive. The inhibition was 99% (active) in [5], 37% (active) in test [9] and 28.6% (active) in test [13].

For the compound `Cc1cc(C)c2[nH]c(=O)c(CN(Cc3cccnc3)C(=S)NCCCN(C)C)cc2c1`, the outcome in test [1], in [2], in test [3], in test [4], in test [7] and in [8] was inactive. In addition, the call in [9], in [10], in test [11], in [12], in test [14] and in test [15] was inactive. Moreover, the result in test [16] was inactive. Further, the inhibition in test [5] is 89% (active); in test [6] it was 60% (active); in [13], 20.5% (active).

`COc1cc(CNCCCN2CCOCC2)cc(Br)c1OCc1ccc(Cl)cc1`: the result in test [1], in [2], in test [3], in test [4], in [5] and in test [6] was inactive. Further, the result in test [7], in [8], in [10], in test [11], in test [12] and in [14] was inactive. Moreover, the result in test [15] and in test [16] was inactive. For the same compound, the inhibition in test [9] was 51% (active); in [13], 23.6% (active).

For the compound `OCC1(CCc2ccccc2)CCN(Cc2cc(Cl)ccc2O)CC1`, the outcome in test [1], in test [2], in [3], in [4], in test [6] and in test [7] was inactive. Moreover, the result in test [8], in test [9], in [10], in test [11], in test [12] and in test [13] was inactive. Also, the outcome in test [14], in test [15] and in test [16] was inactive. Moreover, the inhibition in [5] was 79% (active).

For `CCOc1cc(CNCCCN2CCOCC2)cc(Br)c1OCC(=O)Nc1cccc(C(F)(F)F)c1`, the outcome in [1], in [2], in test [3], in [4], in test [7] and in test [8] was inactive. The compound was called inactive in [9], in [10], in test [11], in [12], in test [14] and in test [15]. Besides, the result in test [16] was inactive. Moreover, the results for the inhibition in test [5], in [6] and in test [13] were 101% (active), 40% (active) and 30.5% (active), respectively.

Consider `CC(C)c1ccc(S(=O)(=O)/N=C2\C=C(NS(=O)(=O)c3ccccc3)C(=O)c3ccccc32)cc1`, for which the result in test [1], in [2], in test [3], in test [4], in test [6] and in test [7] was inactive. Moreover, the outcome in test [8], in [10], in [11], in test [12], in [14] and in test [15] was inactive. Besides, the outcome in test [16] was inactive. For the same compound, the values for the inhibition in [5], in test [9] and in test [13] were 81% (active), 21.5% (active) and 19.2% (active), respectively.

Regarding `C=C(c1ccc(O)cc1)c1ccc(O)cc1`, the result in [1], in test [2], in test [3], in test [4], in [7] and in test [8] was inactive. Besides, the compound was classed as inactive in [9], in test [10], in test [11], in test [12], in test [14] and in test [15]. Besides, the result in [16] was inactive. Besides, the inhibition in test [5] was 89% (active); in test [6], 47% (active); in test [13], 29.6% (active).

As for `Cc1oc(-c2ccc(Cl)cc2)nc1CN1CCC(C(=O)NCc2cccs2)CC1`, the outcome in test [1], in test [2], in [3], in test [4], in [6] and in [7] was inactive. Also, the result in test [8], in test [9], in test [10], in [11], in test [12] and in test [14] was inactive. Further, the result in [15] and in test [16] was inactive. The inhibition in [5] is 79% (active); in [13], 26.7% (active).

Regarding `CNC(=O)COc1ccc2oc3c(c2c1)CCCC3`, the result in test [1], in test [2], in [3], in test [4], in test [7] and in test [8] was inactive. The compound was classed as inactive in test [9], in test [10], in test [11], in test [12], in test [14] and in test [15]. Further, the result in test [16] was inactive. Further, the inhibition in test [5] is 74% (active); in test [6] it was 49% (active); in test [13], 31.4% (active).

`O=C(Cn1c(NCCCO)nc2ccccc21)c1ccc(Br)cc1`: the result in test [1], in test [2], in test [3], in test [4], in test [7] and in test [8] was inactive. Besides, the compound was classed as inactive in test [9], in test [10], in [11], in [12], in test [14] and in test [15]. Further, the outcome in test [16] was inactive. In addition, the inhibition in [5] is 88% (active); in [6], 52% (active); in test [13] it was 28.7% (active).

Turning to `Cn1nnnc1SCCNCc1ccccc1OCc1ccc(Cl)cc1`, the outcome in test [1], in [2], in [3], in [4], in test [7] and in test [8] was inactive. Besides, the call in test [9], in test [10], in [11], in [12], in test [14] and in test [15] was inactive. Also, the outcome in [16] was inactive. For the same compound, the inhibition was 88% (active) in test [5], 45% (active) in [6] and 23.5% (active) in test [13].

`COc1cc(C(=O)N(CCc2ccccc2)C2=CC3CCC(C2)N3C)cc(OC)c1OC` (stereo not given): the result in test [1], in test [2], in test [3], in [4], in test [5] and in test [7] was inactive. Moreover, the result in test [8], in test [9], in test [10], in [11], in test [12] and in test [13] was inactive. Moreover, the outcome in test [14], in test [15] and in test [16] was inactive. Further, the inhibition in test [6] is 54% (active).

`CCCn1c(NC(=O)c2ccc(Cl)c(S(=O)(=O)N3CCCC3)c2)nc2ccccc21`: the outcome in [1], in [2], in test [6], in test [7], in test [8] and in [9] was inactive. The call in test [10], in test [11], in test [12], in test [13], in [15] and in test [16] was inactive. The potentiation in [3] is 10% (active); in test [4], 24% (active); in test [14], 6.75% (active). Further, the inhibition in test [5] is 69% (active).

Regarding `CN1CCN(Cc2cn[nH]c2-c2ccc(F)cc2F)[C@@H](c2ccccc2)C1`, the outcome in test [1], in [2], in test [3], in test [4], in [5] and in [6] was inactive. The result in test [7], in test [8], in test [9], in test [10], in [11] and in test [12] was inactive. Further, the result in test [13], in test [14], in [15] and in test [16] was inactive.

Source of the values: PubChem BioAssay.
